{
  "source": "PubChem BioAssay AID372",
  "about": "(MTDP, 2006)",
  "note": "About 770 (0.77%) of roughly 100,000 compounds were called active. For the sample, actives were picked, then their nearest neighbours and some compounds at random. A number with no mark means an inactive call. Rule as the data show it: active = inhibition above about 50%; inactive = the rest.",
  "data": [
    {"target": "Gag-Pol polyprotein (Human immunodeficiency virus type 1 group M subtype B (isolate HXB2)) (UniProt P04585)", "test": "RNase H inhibition, HIV 1 Gag Pol polyprotein, FRET biochemical assay, screening (AID 372)", "conditions": "HIV-1 RT RNase H, FRET RNA/DNA substrate fluorescence; at 10 µM; hits give high values", "values": [
      {"smiles": "N#C/C(=C/Nc1ccccc1F)c1nc(-c2ccc3c(c2)OCO3)cs1", "inhibition": "12%"},
      {"smiles": "CCCOC(=O)c1ccc(NC(=O)c2ccc([N+](=O)[O-])o2)cc1", "inhibition": "7%"},
      {"smiles": "Cc1ccc(S(=O)(=O)Nc2cc(C)c(O)c(S(=O)(=O)c3ccc(C)cc3)c2)cc1", "inhibition": "18%"},
      {"smiles": "COC(=O)c1c(NC(=S)Nc2ccccc2)sc2c1CCCC2", "inhibition": "59% (active)"},
      {"smiles": "CC(C)(C)N1C(=O)c2ccc(C(=O)c3ccc(C(=O)O)cc3)cc2C1=O", "inhibition": "0%"},
      {"smiles": "O=C(Nc1ccccc1C(=O)N1CCCC1)c1ccccc1", "inhibition": "0%"},
      {"smiles": "COC(=O)C1=C(C)N=c2s/c(=C\\c3ccccc3F)c(=O)n2C1c1ccc(OC)cc1", "note": "(stereo unspecified)", "inhibition": "11%"},
      {"smiles": "Cc1cc(C)c(C#N)c(SCC(=O)c2ccc(O)c(O)c2)n1", "inhibition": "70% (active)"},
      {"smiles": "Cc1cccc(N2C(=O)c3ccc(-c4nc5ccccc5c(=O)o4)cc3C2=O)c1", "inhibition": "37%"},
      {"smiles": "CCOc1cc(/C=C(\\C#N)c2ccc([N+](=O)[O-])cc2)ccc1O", "inhibition": "8%"},
      {"smiles": "Cc1ccc(NC(=O)c2c(NC(=O)C(F)(F)F)sc3c2CCCCC3)c(C)c1", "inhibition": "23%"},
      {"smiles": "Cc1ccc(N2C(=O)NC(=O)/C(=C/c3ccc(O)c(O)c3)C2=O)cc1", "inhibition": "33%"},
      {"smiles": "C=CCc1ccccc1OCCOc1ccc(Br)cc1/C=C(\\C#N)C(N)=O", "inhibition": "60% (active)"},
      {"smiles": "O=C1NC(=S)N(c2ccc(Cl)cc2)C(=O)/C1=C/c1ccc(N2CCCC2)o1", "inhibition": "10%"},
      {"smiles": "Cc1ccc(N=Cc2c(O)n(C3CCCCC3)c(=O)n(C3CCCCC3)c2=O)cc1C", "inhibition": "6%"},
      {"smiles": "CC(NC(=O)CSc1nnc(-c2cccc(F)c2)n1-c1ccccc1)c1ccccc1", "note": "(stereo unspecified)", "inhibition": "15%"},
      {"smiles": "O=C(Nc1ccccc1)c1c(NC(=S)Nc2ccccc2)sc2c1CCCC2", "inhibition": "46%"},
      {"smiles": "O=C(c1nn2c(c1Br)NC(c1cccs1)CC2C(F)(F)F)N1CCOCC1", "note": "(stereo unspecified)", "inhibition": "0%"},
      {"smiles": "O=C1C2C3C=CC(C3)C2C(=O)N1c1cccc2cccnc12", "note": "(stereo unspecified)", "inhibition": "5%"},
      {"smiles": "COc1ccccc1C1NC(=O)NC(C)=C1C(=O)OC(C)C", "note": "(stereo unspecified)", "inhibition": "8%"},
      {"smiles": "O=C1C=CC(=O)C(c2cccc(C(F)(F)F)c2)=C1", "inhibition": "71% (active)"},
      {"smiles": "Cc1ccc(C(=O)OCC(=O)c2ccc(Br)cc2)cc1[N+](=O)[O-]", "inhibition": "0%"},
      {"smiles": "CC(/C=C/c1ccccc1)=N/NS(C)(=O)=O", "inhibition": "3%"},
      {"smiles": "COc1ccc(-c2n[nH]c(=S)n2/N=C/c2ccccc2Br)cc1", "inhibition": "12%"},
      {"smiles": "Cc1ccccc1OCCOc1ccc(/C=c2\\sc3nc4ccccc4n3c2=O)cc1", "inhibition": "5%"},
      {"smiles": "CC(C)(C)c1nnc(-c2cccc([N+](=O)[O-])c2)o1", "inhibition": "8%"},
      {"smiles": "COc1ccccc1CNC(=O)c1cccc(C)c1", "inhibition": "2%"},
      {"smiles": "CCCOc1ccc(C(=O)NCc2ccccc2)cc1", "inhibition": "6%"},
      {"smiles": "COc1ccc(/C=C/c2nc3sc4c(c3c(=O)o2)CCCC4)cc1", "inhibition": "14%"},
      {"smiles": "COc1ccc(C(=O)NC(=S)Nc2cccc(-c3nc4cc(C)ccc4o3)c2)cc1[N+](=O)[O-]", "inhibition": "23%"},
      {"smiles": "Cc1cccc(OCCn2cc(C=C3C(=O)NC(=S)NC3=O)c3ccccc32)c1", "inhibition": "7%"},
      {"smiles": "Clc1ccc(COc2cccc(/C=N/n3cnnc3)c2)c(Cl)c1", "inhibition": "50% (active)"},
      {"smiles": "CC(C)(C)c1cc(C(=O)N/N=C\\c2ccncc2)n[nH]1", "inhibition": "3%"},
      {"smiles": "Cc1ccccc1N1C(=O)c2cccnc2C1=O", "inhibition": "22%"},
      {"smiles": "N#CC1=C(N)OC2=C(C(=O)CC(c3ccccc3)C2)C1c1coc2ccccc2c1=O", "note": "(stereo unspecified)", "inhibition": "4%"},
      {"smiles": "Cc1cc(C)c(C(N)=O)c(Nc2ccccc2)n1", "inhibition": "5%"},
      {"smiles": "Cn1c(=O)c2c(nc(Sc3nc4ccccc4n3Cc3ccccc3)n2C)n(C)c1=O", "inhibition": "0%"},
      {"smiles": "Cc1cccc(NC(=O)/C(C#N)=C\\c2cc(C)n(-c3ccc(C)c(C)c3)c2C)c1", "inhibition": "10%"},
      {"smiles": "CN1C(=O)S/C(=C/c2ccc(OCc3ccccc3C#N)c(Br)c2)C1=O", "inhibition": "39%"},
      {"smiles": "COc1ccc2oc(C)c(C(O)c3ccccc3)c2c1", "note": "(stereo unspecified)", "inhibition": "0%"},
      {"smiles": "O=C(N/N=C/c1cccc(Cl)c1Cl)c1ccc(O)c(O)c1", "inhibition": "56% (active)"},
      {"smiles": "COc1ccc(C=Nc2ccc(C)c(F)c2)cc1OC", "inhibition": "6%"},
      {"smiles": "O=C(Nc1ccc(I)cc1Cl)c1ccccc1Cl", "inhibition": "37%"},
      {"smiles": "COc1ccc(CC(=O)Nc2ccc(Cl)cc2C)cc1OC", "inhibition": "0%"},
      {"smiles": "CCOC(=O)/C(C#N)=C1/C=C(c2ccccc2)N=C(c2ccccc2)N1", "inhibition": "16%"},
      {"smiles": "O=C(N/N=C/c1ccc(/C=N/NC(=O)c2cccc(I)c2)cc1)c1cccc(I)c1", "inhibition": "53% (active)"},
      {"smiles": "C=CCn1c(CSc2nc3ccccc3s2)n[nH]c1=S", "inhibition": "0%"},
      {"smiles": "CCOc1ccc(-n2sc3c(c2=S)-c2cc(C)ccc2N(Cc2ccccc2)C3(C)C)cc1", "inhibition": "32%"},
      {"smiles": "CC(=O)c1cc(C#N)c(SCC(=O)c2ccc(O)c(O)c2)nc1C", "inhibition": "75% (active)"},
      {"smiles": "COc1cc(/C=C2\\SC(=S)NC2=O)cc(Cl)c1OCCOc1ccccc1Cl", "inhibition": "26%"},
      {"smiles": "Cc1onc(-c2ccccc2Cl)c1C(=O)N1CCN(c2ccc(Cl)cc2[N+](=O)[O-])CC1", "inhibition": "55% (active)"},
      {"smiles": "C=CCOc1ccc(C=O)cc1I", "inhibition": "25%"},
      {"smiles": "Cc1cccc(/C=N/NC(=O)c2ccccc2)c1", "inhibition": "0%"},
      {"smiles": "Cc1cc(/C=C2/SC(=S)NC2=O)c(C)n1-c1ccccc1", "inhibition": "19%"},
      {"smiles": "COc1ccc(C(=O)NC(=S)Nc2ccc3oc(-c4ccccc4Cl)nc3c2)cc1Cl", "inhibition": "53% (active)"},
      {"smiles": "COc1ccc(-n2nc3cc(C)c(NC(=O)/C=C/c4ccccc4)cc3n2)cc1", "inhibition": "42%"},
      {"smiles": "CCOC(=O)c1c(C)oc2ccc(N(C(=O)c3ccncc3)S(=O)(=O)c3ccc(C)cc3)cc12", "inhibition": "62% (active)"},
      {"smiles": "Cc1ccc(NC(=O)CC2SC(=Nc3ccccc3)N(c3ccccc3)C2=O)cc1", "note": "(stereo unspecified)", "inhibition": "5%"},
      {"smiles": "COC(=O)C1=C(C)N(Cc2ccccc2)C(=O)/C1=C\\c1c(Cl)cccc1Cl", "inhibition": "47%"},
      {"smiles": "COC(=O)C1=C(C)N(C)C(=O)/C1=C\\c1ccco1", "inhibition": "11%"},
      {"smiles": "N#Cc1ccccc1COc1ccc(/C=C2/NC(=S)NC2=O)cc1", "inhibition": "23%"},
      {"smiles": "Cc1ccccc1Cn1cc(C=C2C(=O)NC(=O)NC2=O)c2ccccc21", "inhibition": "43%"},
      {"smiles": "COc1ccc2ccccc2c1/C=N/NC(=O)c1ccccc1C", "inhibition": "13%"},
      {"smiles": "CC(c1ccccc1)C1CC(=O)N(c2ccc(I)cc2)C1=O", "note": "(stereo unspecified)", "inhibition": "54% (active)"},
      {"smiles": "CCN(CC)C(=O)c1sc(NC(=O)C(C)(C)C)c(C(=O)OC)c1C", "inhibition": "43%"},
      {"smiles": "O=S(=O)(c1ccc(-c2csc(Nc3ccc4c(c3)OCO4)n2)cc1)N1CCOCC1", "inhibition": "8%"},
      {"smiles": "COC(=O)C1=C(C(=O)OC)SC2(S1)C(c1ccccc1)=CSC(C(=O)OC)=C2C(=O)OC", "inhibition": "54% (active)"},
      {"smiles": "CCCc1cc2c(-c3ccccc3)cc(=O)oc2cc1OCc1ccc(C(=O)O)o1", "inhibition": "59% (active)"},
      {"smiles": "Cc1ccc(S(=O)(=O)/N=C2/C=C(Br)C(=O)c3ccccc32)cc1", "inhibition": "32%"},
      {"smiles": "CC1=NN(c2ccc(C)cc2)C(=O)/C1=C\\c1ccc2c(c1)OCO2", "inhibition": "2%"},
      {"smiles": "COc1ccc(S(=O)(=O)N(CCc2ccccc2)CC(=O)NC2CCCCC2)cc1", "inhibition": "4%"},
      {"smiles": "NC(=S)N=Nc1c(O)[nH]c2ccc(F)cc12", "inhibition": "9%"},
      {"smiles": "NNC(=O)COc1ccccc1-c1ccccc1", "inhibition": "14%"},
      {"smiles": "Cc1c(CCNC(=O)c2ccccc2)c2ccccc2n1Cc1ccccc1", "inhibition": "57% (active)"},
      {"smiles": "Cc1[nH]n(-c2ccccc2)c(=O)c1N=Nc1ccccc1Br", "inhibition": "5%"},
      {"smiles": "COC(=O)c1c(NC(=O)c2ccco2)sc(C)c1C", "inhibition": "15%"},
      {"smiles": "COc1cc([N+](=O)[O-])ccc1-c1ccc(C(=O)Nc2ccc(I)cc2Cl)o1", "inhibition": "51% (active)"},
      {"smiles": "O=C(NC(=S)Nc1cc([N+](=O)[O-])ccc1Cl)c1ccccc1Br", "inhibition": "18%"},
      {"smiles": "COc1ccc(Cl)cc1C(=O)Nc1cccc(C)n1", "inhibition": "0%"},
      {"smiles": "COc1ccc(N=CC2=C(O)CC(c3ccccc3)CC2=O)cc1OC", "note": "(stereo unspecified)", "inhibition": "0%"},
      {"smiles": "COc1ccc(C2=C/C(=C/c3ccccc3OC)C(=O)O2)c(OC)c1", "inhibition": "2%"},
      {"smiles": "COc1cccc(/C=C2\\C(=O)NC(=O)N(c3ccc(Cl)c(Cl)c3)C2=O)c1", "inhibition": "1%"},
      {"smiles": "COc1cc(/C=C2\\SC(N)=NC2=O)cc(Br)c1OC(=O)c1cccc2ccccc12", "inhibition": "35%"},
      {"smiles": "CC(=O)c1ccc(NC(=O)c2ccccc2Cl)cc1", "inhibition": "2%"},
      {"smiles": "Cc1ccc(-c2n[nH]c(=S)n2N=Cc2ccc(-c3ccccc3)cc2)cc1", "inhibition": "56% (active)"},
      {"smiles": "COc1cc(Br)c(CNc2cccc(C)c2)cc1OC", "inhibition": "22%"},
      {"smiles": "Cc1ccccc1N1C(=O)C2C3c4ccccc4C(C)(c4ccccc43)C2C1=O", "note": "(stereo unspecified)", "inhibition": "0%"},
      {"smiles": "COc1cc([N+](=O)[O-])ccc1NC(=O)c1ccc(-c2cc(Cl)ccc2Cl)o1", "inhibition": "60% (active)"},
      {"smiles": "COc1ccc(S(=O)(=O)N(CC(=O)NCCSCc2ccc(Cl)cc2)c2cc(C)cc(C)c2)cc1OC", "inhibition": "12%"},
      {"smiles": "CC(C)C(NC(=O)CN(c1ccccc1F)S(C)(=O)=O)C(C)C", "inhibition": "11%"},
      {"smiles": "CCOC(=O)C1=C(C)N=c2s/c(=C\\c3cccc(OCc4ccccc4Cl)c3)c(=O)n2C1c1ccc(Cl)cc1", "note": "(stereo unspecified)", "inhibition": "11%"},
      {"smiles": "CCc1c(C)sc(NC(=O)c2cccc(Br)c2)c1C(=O)OC", "inhibition": "16%"},
      {"smiles": "Cc1ccccc1C(=O)Nc1sc2c(c1C(=O)Nc1cccc3ccccc13)CCC2", "inhibition": "13%"},
      {"smiles": "COc1cccc(OC)c1C(=O)Nc1cc(C)ccn1", "inhibition": "0%"},
      {"smiles": "CCOc1ccc(N(CC(=O)Nc2ccc(C)c(C)c2)S(C)(=O)=O)cc1", "inhibition": "4%"},
      {"smiles": "C=CCC(C(=O)c1ccccc1)C(=O)C(C)(C)OC", "note": "(stereo unspecified)", "inhibition": "7%"}
    ]}
  ]
}
